# Laboratory results from PubChem BioAssay (NCATS).
# Records with an inconclusive call do not appear. Where a call stands in place of a potency, no number is given. A number with no mark means an inactive call. Calls of active or inactive are those of the source. Calls come from the whole dose curve; as a rule, active = well fitted curve in the direction sought with a large enough effect; inconclusive = small, poorly fitted or top-dose-only effect, or another doubt; inactive = no such curve, though single readings can be large; an effect the other way counts as inactive or inconclusive.
# How the values were obtained:
# [1] = system: Zika virus NS2B-NS3 protease (unlinked complex); assay: Primary screen GU Rhodamine qHTS for Zika virus inhibitors: Unlinked NS2B-NS3 protease assay (AID 1347159); note: nearly all actives have a fitted effect of over 60% in size; note: potency is the fitted concentration of half-maximal effect
# Summary of the method: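 Noncovalent NS2B hydrophilic domain/NS3 protease complex (25 nM final) in 10 mM Tris-HCl pH 8.0, 0.01% Tween 20, preincubated 15 min with compounds (up to 114 microM), then 1.5 microM Rhodamine110 substrate. Fluorescence change over 15 min fitted to 4-parameter Hill.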
# [2] = system: Zika virus NS2B-NS3 protease (linked construct); assay: Primary screen NINDS Rhodamine qHTS for Zika virus inhibitors (AID 1347160); note: nearly all actives have a fitted effect of over 55% in size; note: potency is the fitted concentration of half-maximal effect
# Summary of the method: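 Purified NS2B-NS3 protease with the NS2B hydrophilic domain joined by a flexible linker (25 nM) in 10 mM Tris-HCl pH 8.0, 0.01% Tween 20, preincubated 15 min at RT with compound; Rhodamine110 peptide substrate 1.5 µM; fluorescence change over 15 min; 4-parameter Hill fit.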
# [3] = Confirmatory screen NINDS Rhodamine qHTS for Zika virus inhibitors (AID 1347161);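 note: purified Zika NS2B-NS3 protease with linked NS2B cofactor domain and Rhodamine110 peptide substrate; series mostly up to about 110 µM; nearly all actives have a fitted effect of over 60% in size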
# Summary of the method: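 Each compound, titrated, sat 15 min with 25 nM linked protease before 1.5 microM Rhodamine110 substrate went in. Fluorescence gain over the next 15 min, in pH 8.0 Tris with Tween 20, gave Hill-fitted curves.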
# [4] = Tertiary RLuc qRT-PCR qHTS assay for Zika virus inhibitors (AID 1347169); note: nearly all actives have a fitted effect of over 55% in size; note: potency is the fitted concentration of half-maximal effect; for activity change, negative = inhibition: top concentration of the series differs between compounds
# Summary of the method: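 Inhibition of ZIKV-RLuc replication in Vero cells, read as Renilla luminescence 1-1.5 hrs after live-cell substrate addition, following 48-72 hrs infection at MOI 1-2 in presence of compound.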
# [5] = system: Zika virus NS2B-NS3 protease (linked construct); assay: 384 well plate NINDS Rhodamine confirmatory qHTS for Zika virus inhibitors (AID 1347164); note: top concentration of the series differs between compounds; nearly all actives have a fitted effect of over 65% in size
# Summary of the method: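 Cleavage of Ac-LKRR-Rhodamine 110 (10 microM final) by linked protease (final 5, 30 or 60 nM) was followed as fluorescence at 485/538 nm after 25 min, room temperature, dark. Compounds preincubated ~15 min.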
# [6] = Vero cells viability qHTS for Zika virus inhibitors (AID 1347167)
# Summary of the method: (§1)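 Counter-screen for cytotoxicity of hits from NS2B-NS3 protease qHTS. Overnight-attached cells (2.5 x 10^5 cells/mL, DMEM/4% FBS) were dosed in titration, incubated 24 to 48 hours, then assayed by CellTiter Glo.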
# [7] = HepG2 cells viability qHTS for Zika virus inhibitors (AID 1347168)
# Summary of the method: as §1
smiles,measurement,setting,value
N#Cc1c(Oc2ccc(F)c(NC(=O)Cc3cccc(C(F)(F)F)c3)c2)ccc2nc(NC(=O)C3CC3)sc12,Potency,[1],inactive
same,Potency,[2],inactive
CC(C)(C)CCN1C[C@@H]2C(CNC(=O)c3cc(Cl)cc(Cl)c3)[C@@H]2C1 (some centres not stated),Potency,[1],inactive
same,Potency,[2],inactive
CC1(C)CC(=O)C2=C(C1)NC(=S)NC2c1cccc(O)c1 (configuration not stated),Potency,[1],inactive
same,Potency,[2],inactive
O=C(O)CCCCCC[C@H]1C(=O)NC(=O)N1CC[C@@H](O)C1CCCCC1,Potency,[1],inactive
same,Potency,[2],inactive
Nc1ccc(/C=C/C(=O)NCc2cc3cc(-c4ccc(C(=O)N5CCC(F)(F)CC5)cc4)cc(-c4ccc(F)cc4)c3o2)cn1,Potency,[1],inactive
same,Potency,[2],inactive
COC(=O)c1ccnc(-c2cc(C(=O)NCCc3ccccc3)ccn2)c1,Potency,[1],inactive
same,Potency,[2],inactive
COc1cc2c(cc1O)CC[C@H]1[C@@H]2CC[C@]2(C)[C@H](O)CC[C@@H]12,Potency,[1],inactive
same,Potency,[2],inactive
COc1c2cc(c(O)c1OC)-c1cc(ccc1O)CCC(O)CCCC2 (configuration not stated),Potency,[1],inactive
same,Potency,[2],inactive
CCN1CCN(Cc2ccc(NC(=O)c3ccc(C)c(/C=C/c4cnc5[nH]ccc5c4OC)c3)cc2C(F)(F)F)CC1,Potency,[1],inactive
same,Potency,[2],inactive
CC(C)(O)CC(CO)NC(=O)CC(O)CC(=O)Cc1ccccc1 (configuration not stated),Potency,[1],inactive
same,Potency,[2],inactive
NC(=O)Nc1cc(-c2cccc(F)c2)sc1C(=O)NC1CCCNC1 (configuration not stated),Potency,[1],inactive
same,Potency,[2],inactive
C/C(=C\CCC1(C)C2CCC(C2)C1(C)O)C(=O)O (configuration not stated),Potency,[1],22.4 µM (active)
same,Potency,[2],inactive
C[C@@H]1CC[C@@]2(OC1)O[C@H]1C[C@H]3[C@@H]4CC=C5C[C@@H](O)CC[C@]5(C)[C@H]4CC[C@]3(C)[C@H]1[C@@H]2C,Potency,[1],inactive
same,Potency,[2],inactive
COc1ccc(C(O)C(C)OC2OC(CO)C(O)C(O)C2O)cc1 (configuration not stated),Potency,[1],inactive
same,Potency,[2],inactive
C=C1C[C@]23C[C@H]1CC[C@H]2[C@@]1(C)CCC[C@@]2(C)C(=O)O[C@@H]([C@@H]3O)[C@@H]12,Potency,[1],inactive
same,Potency,[2],inactive
C/C=C(/COC(=O)/C(C)=C/C)C(=O)OC(CC)c1ccc(OC)c(OC)c1 (configuration not stated),Potency,[1],inactive
same,Potency,[2],inactive
CC[C@H]1OC(=O)[C@](C)(F)C(=O)[C@H](C)[C@@H](O[C@@H]2O[C@H](C)C[C@H](N(C)C)[C@H]2O)[C@](C)(OC)C[C@@H](C)C(=O)[C@@H](C)[C@H]2N(CCCCn3cc(-c4cccc(N)c4)nn3)C(=O)O[C@]12C,Potency,[1],inactive
same,Potency,[2],inactive
CC1(C(=O)O)CCCC2(C)C3=CCC4CC3(CCC12)CC4CO (configuration not stated),Potency,[1],inactive
same,Potency,[2],inactive
COc1ccc(-c2ccc(-c3cn(C(=O)N4CCCCC4c4ccccc4)nn3)cc2)cc1 (configuration not stated),Potency,[1],inactive
same,Potency,[2],inactive
CN(C)C/C=C/C(=O)Nc1cccc(C(=O)Nc2ccc(Nc3nccc(-c4cccnc4)n3)cc2)c1,Potency,[1],79.4 µM (active)
same,Potency,[2],inactive
Cc1cc(Cl)ccc1COc1ccnn1-c1cc(C(=O)O)ccn1,Potency,[1],inactive
same,Potency,[2],inactive
C=C(C)C(=O)OC1C(OC(C)=O)/C(C=O)=C\CC/C(CO)=C/C2OC(=O)C(=C)C21 (configuration not stated),Potency,[1],inactive
same,Potency,[2],inactive
CC1CCN(C(=O)CC#N)CC1N(C)c1ncnc2[nH]ccc12 (configuration not stated),Potency,[1],inactive
same,Potency,[2],inactive
O=C(Nc1ccc(-c2ccncc2)cc1)N[C@H](CO)c1ccccc1,Potency,[1],inactive
same,Potency,[2],inactive
C=C(CCC1=C(C)[C@H]2[C@H](CC3[C@@H]4CC=C5C[C@@H](O)C[C@@H](O)[C@]5(C)C4[C@H](O)C[C@@]32C)O1)CO[C@@H]1O[C@H](CO)[C@@H](O)[C@H](O)[C@H]1O (some centres not stated),Potency,[1],inactive
same,Potency,[2],inactive
Cn1ncnc1COc1nn2c(-c3cc(F)ccc3F)nnc2cc1C(C)(C)C,Potency,[1],inactive
same,Potency,[2],inactive
COc1cc(O)cc(/C=C/c2ccc(O[C@@H]3O[C@H](CO)[C@@H](O)[C@H](O)[C@H]3O)cc2)c1,Potency,[1],inactive
same,Potency,[2],inactive
C[C@@H]1CC[C@]2(C(=O)O[C@@H]3O[C@H](CO)[C@@H](O)[C@H](O)[C@H]3O)CC[C@]3(C)C(=CCC4[C@@]5(C)C[C@@H](O)[C@H](O)[C@@](C)(C(=O)O[C@H]6[C@H](O)C[C@@]7(C)C(CC[C@]8(C)C7CC=C7[C@H]9[C@](C(=O)O[C@@H]%10O[C@H](CO)[C@@H](O)[C@H](O)[C@H]%10O)(CC[C@@H](C)[C@@]9(C)O)CC[C@]78C)[C@@]6(CO)C(=O)O)C5CC[C@]43C)[C@@H]2[C@]1(C)O (some centres not stated),"activity change, negative = inhibition",[1],-16.4% [at 19.1 µM]
same,"activity change, negative = inhibition",[2],-25.7% [at 10.7 µM]
CC(=O)C=C=C1C(C)(C)CC(O[C@@H]2O[C@H](CO)[C@@H](O)[C@H](O)[C@H]2O)CC1(C)O (some centres not stated),Potency,[1],inactive
same,Potency,[2],inactive
CNC(C)C(=O)NC(C(=O)N1CCCC1c1nc(C(=O)c2ccc(F)cc2)cs1)C1CCCCC1 (configuration not stated),Potency,[1],inactive
same,Potency,[2],inactive
CN1CCN(Cc2ccc(-c3cnc4[nH]cc(-c5ccc6[nH]ccc6c5)c4c3)cc2)CC1,Potency,[1],inactive
same,Potency,[2],inactive
CC(=O)OC1C[C@]2(C)C(O)CC(C)=C[C@H](OC(=O)c3ccc(O)cc3)C2[C@]1(O)C(C)C (some centres not stated),Potency,[1],inactive
same,Potency,[2],inactive
COC(=O)CCC(=O)OC[C@]1(C)CCC[C@@]2(C)C3CC[C@]4(C)C=CC3(CCC12)C4 (some centres not stated),Potency,[1],inactive
same,Potency,[3],inactive
CC1(C)CC2C(C1)C(C)(O)C13CC1(COC3=O)C2O (configuration not stated),Potency,[1],inactive
same,Potency,[2],inactive
CC1(O)CC(O)C2(O)C=COC(O[C@@H]3O[C@H](CO)[C@@H](O)[C@H](O)[C@H]3O)C12 (some centres not stated),Potency,[2],inactive
CC(=O)O[C@H]1CC(C)(C)CC2[C@@]13[C@H](O)C[C@]1(C)[C@@]2(CCC2[C@@]4(C)CC[C@H](O[C@@H]5OC[C@H](O[C@@H]6O[C@H](CO)[C@@H](O)[C@H](O)[C@H]6O[C@@H]6OC[C@@H](O)[C@H](O)[C@H]6O)[C@H](O)[C@H]5O[C@@H]5O[C@H](CO)[C@@H](O)[C@H](O)[C@H]5O)C(C)(C)C4CC[C@]21C)O[C@@H]3O (some centres not stated),Potency,[1],inactive
same,Potency,[2],inactive
CN[C@@H]1[C@H](O[C@H]2[C@H](O[C@@H]3[C@@H](O)[C@H](O)[C@@H](N=C(N)N)[C@H](O)[C@H]3N=C(N)N)O[C@@H](C)[C@]2(O)C=O)O[C@@H](CO)[C@H](O)[C@H]1O,Potency,[1],inactive
same,Potency,[2],inactive
COc1ccc(CN2C(=O)C(=O)c3cc(S(=O)(=O)N4CCC[C@H]4COc4cccnc4)ccc32)cc1,Potency,[1],inactive
same,Potency,[2],inactive
O=C1OCc2cc3cccc(O[C@@H]4O[C@H](CO)[C@@H](O)[C@H](O)[C@H]4O)c3c(O)c21,Potency,[1],inactive
same,Potency,[2],11.2 µM (active)
same,Potency,[4],inactive
C[C@@H]1O[C@@H](O[C@@H]2[C@@H](O)[C@H](O[C@H]3[C@H](O[C@H]4CC[C@@]5(C)C(CC[C@]6(C)C5CC=C5[C@@H]7CC(C)(C)CC[C@]7(C(=O)O[C@@H]7O[C@H](CO)[C@@H](O)[C@H](O)[C@H]7O[C@@H]7O[C@@H](C)[C@H](O[C@@H]8O[C@@H](C)[C@H](O)[C@@H](O)[C@H]8O)[C@@H](O)[C@H]7O)CC[C@]56C)[C@@]4(C)CO)O[C@H](C(=O)O)[C@@H](O)[C@@H]3O)O[C@H](CO)[C@H]2O)[C@H](O)[C@H](O)[C@H]1O (some centres not stated),"activity change, negative = inhibition",[2],3.12% [at 10.7 µM]
CC(C)CC(=O)OC1OC=C(CO[C@@H]2O[C@H](CO)[C@@H](O)[C@H](O)[C@H]2O)C2CC(O)C(O)(CO)C12 (some centres not stated),Potency,[1],inactive
same,Potency,[4],inactive
Cc1cc(=O)oc2c(C=O)c(O)ccc12,Potency,[1],79.4 µM (active)
same,Potency,[2],inactive
same,Potency,[4],inactive
CO[C@H]1/C=C\O[C@@]2(C)Oc3c(C)c(O)c4c(O)c(c5c(nc6cc(C)ccn65)c4c3C2=O)NC(=O)/C(C)=C\C=C/[C@H](C)[C@H](O)[C@@H](C)[C@@H](O)[C@@H](C)[C@H](OC(C)=O)[C@@H]1C,Potency,[1],inactive
same,Potency,[2],inactive
O=[N+]([O-])c1cccc2[nH]c(CNc3nc(N4CCOCC4)nc4c3ncn4-c3ccsc3)nc12,Potency,[1],89.1 µM (active)
same,Potency,[2],inactive
same,Potency,[4],0.117 µM (active)
Cc1noc(=O)c2ccc(NC(=O)C(O)(CC(C)(C)c3cccc4c3OCC4)C(F)(F)F)cc12 (configuration not stated),Potency,[2],inactive
C/C=C/c1ccc(O[C@@H]2O[C@H](CO)[C@@H](O)[C@H](O)[C@H]2O)c(OC)c1,Potency,[2],inactive
N=c1nc2n(cc1F)C1OC(CO)C(O)C1O2 (configuration not stated),Potency,[2],inactive
CC1(C)CCC2(C(=O)OC3OC(CO)C(O)C(O)C3O)CCC3(C)C(=CCC4C5(C)CCC(O)C(C)(C(=O)O)C5CCC43C)C2C1O (configuration not stated),Potency,[2],inactive
CC1CC(C(O)C(C)(C)O)OC2CC3(C)C4(C)CCC5C(C)(C)C(=O)CCC5(C)C4CCC3(O)C12O (configuration not stated),Potency,[2],inactive
CCCCc1ccc(C(=O)Nc2cc(-c3ccc(Cl)cc3)nn2-c2ccc(Cl)cc2)cc1,Potency,[1],39.8 µM (active)
same,Potency,[2],inactive
same,Potency,[3],inactive
CC1=CC(=O)C2(OC3OC(C)C(O)C(OC(=O)/C=C/c4ccccc4)C3O)C=COC(OC3OC(CO)C(O)C(O)C3O)C12 (configuration not stated),Potency,[2],inactive
Nc1nc2c(c(=O)[nH]1)C[C@@H](CCc1ccc(C(=O)N[C@@H](CCC(=O)O)C(=O)O)cc1)CN2,Potency,[2],inactive
COc1cc(Br)c(Nc2nc(-c3c(C)nc4ncccn34)cs2)c(Br)c1,Potency,[2],inactive
C=CC(C)(O)C(O)CC1C(C)(O)C(O)C(O)C2C(C)(C)CCCC21C (configuration not stated),Potency,[1],inactive
same,Potency,[2],inactive
Nc1ncnc2c([C@@H]3N[C@H](CO)[C@@H](O)[C@H]3O)c[nH]c12,Potency,[1],inactive
same,Potency,[2],inactive
same,Potency,[3],inactive
same,Potency,[5],inactive
same,outcome,[6],inactive
same,outcome,[7],inactive
COc1cc(Nc2nc3c(s2)CCCC3c2ccc(F)cc2)ccc1-n1cnc(C)c1 (configuration not stated),Potency,[2],inactive
CC(C)(O)/C=C/CC(C)(O)C1C(O)CC2(C)C3CCC4C(C)(C)C(=O)CCC4(C)C3CCC12C (configuration not stated),Potency,[2],inactive
CC(=O)N[C@H]1[C@H](O[C@H]2CC[C@@]3(C)C(CC[C@]4(C)C3CC=C3[C@@H]5CC(C)(C)CC[C@]5(C(=O)OC5OCC(O)C(O)C5O)CC[C@]34C)C2(C)C)O[C@H](COC2OC(C)C(O)C(OC3OC(C)C(O)C(O)C3O)C2O)[C@@H](O)[C@@H]1O (some centres not stated),Potency,[1],inactive
same,Potency,[2],inactive
